Screens: PubChem BioAssay, National Center for Advancing Translational Sciences (NCATS)
VP16 counter: VP16 counterscreen qHTS for inhibitors of ROR gamma transcriptional activity | Drosophila S2 Gal4-VP16 UAS-luciferase, luminescence, 20 h | Potency, µM (highest dose often 53.6 µM), hits mostly inhibitors | hit rate 3.5% among 310,000 | AID 2546, 2010;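 further: Gal4-VP16 expression switched on by copper sulfate through the metallothionein promoter; nearly all actives have a fitted effect of over 50% in size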
ELG1 repair inh: qHTS screen for small molecules that inhibit ELG1-dependent DNA repair in human embryonic kidney (HEK293T) cells expressing luciferase-tagged ELG1 | HEK293T ELG1-luciferase reporter, luminescence, 16 h; DNA damage induced by 5-fluorouridine | Potency, µM (top dose mostly 46.1 µM), actives largely listed as inhibitors | hit rate 2.3% among 330,000 | AID 504467, 2011; further: nearly all actives have a fitted effect of over 55% in size
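Cells (2,000 per well) received 5-fluorouridine plus test compound or DMSO and were incubated 16 hr at 37 °C, 5% CO2. Luciferase activity was read by luminescence 30 min after ONE-Glo addition; signal suppression marked inhibition of damage-induced ELG1 function.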
TSHR antagonist: Antagonists of the Thyroid Stimulating Hormone Receptor: HTS campaign. hit rate 0.2% among 330,000. TSHR-expressing cells, TSH-stimulated cAMP HTRF, 2 h; stronger effect = lower value. Thyrotropin receptor (Homo sapiens), P16473. activity change, negative = inhibition, % at 11.5 µM. AID 504810, 2011;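 active means activity change below a set negative limit, meaning inhibition stronger than a set level, cut at about -70% in these data; inconclusive means activity change between two set negative limits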
Target sequence (P16473 whole entry, looked up): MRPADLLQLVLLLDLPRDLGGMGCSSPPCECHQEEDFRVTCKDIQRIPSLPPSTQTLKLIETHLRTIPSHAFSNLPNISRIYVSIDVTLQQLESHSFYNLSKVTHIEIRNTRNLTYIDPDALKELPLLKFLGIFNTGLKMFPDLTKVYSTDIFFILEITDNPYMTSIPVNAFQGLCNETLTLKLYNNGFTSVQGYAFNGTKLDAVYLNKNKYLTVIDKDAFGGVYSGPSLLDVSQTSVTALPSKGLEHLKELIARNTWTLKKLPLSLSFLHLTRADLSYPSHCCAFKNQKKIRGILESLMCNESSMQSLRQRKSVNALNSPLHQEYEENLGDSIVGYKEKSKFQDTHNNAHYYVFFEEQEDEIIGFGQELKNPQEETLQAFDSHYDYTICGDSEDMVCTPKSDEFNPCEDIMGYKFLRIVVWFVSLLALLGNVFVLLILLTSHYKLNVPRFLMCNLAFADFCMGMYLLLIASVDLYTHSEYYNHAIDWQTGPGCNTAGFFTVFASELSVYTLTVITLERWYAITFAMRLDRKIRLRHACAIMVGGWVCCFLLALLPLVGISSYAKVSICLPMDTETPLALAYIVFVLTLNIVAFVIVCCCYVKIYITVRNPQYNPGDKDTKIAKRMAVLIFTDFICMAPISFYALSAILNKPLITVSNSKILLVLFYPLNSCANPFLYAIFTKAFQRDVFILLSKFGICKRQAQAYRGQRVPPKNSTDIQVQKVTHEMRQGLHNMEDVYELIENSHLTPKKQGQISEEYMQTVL
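Cell-based HTRF cAMP assay; TSHR cells + compound, TSH EC80 (4nM final), 2 h, 37 deg C. Lysis with anti-cAMP cryptate and cAMP-d2, 30 min RT, read 665/620 nm.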
RORgamma inh: qHTS for inhibitors of ROR gamma transcriptional activity; Drosophila S2 Gal4-RORgamma UAS-luciferase reporter, 20 h; hit rate 5.4% among 310,000; AID 2551, 2010; Nuclear receptor ROR-gamma (Mus musculus), P51450; Potency, µM (series often up to 53.6 µM), hits mostly inhibitors; further: nearly all actives have a fitted effect of over 60% in size
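A Gal4/UAS one-hybrid system in insect cells: metallothionein-promoter Gal4–ROR gamma fusion plus Photinus luciferase reporter. Copper sulfate 700 uM final, 20 hr ambient incubation, luminescent detection after 10 min with reagent.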
Coupling enz: qHTS Assay for Inhibitors of Fructose-1,6-bisphosphate Aldolase from Giardia Lamblia: Coupling assay counterscreen. coupling enzyme system counterscreen, AmpLite Red fluorescence. hit rate 0.67% among 290,000. AID 2472, 2010. activity change, negative = inhibition, % at 58.2 µM, hits read low; in the data active means activity change below about -30%
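Final compound at 57.5 uM, incubated 10 min at RT with coupling enzyme reagent (glyceraldehyde-3-phosphate), then 20 min with substrate and AmpLite Red detection. Fluorescence read at 525/598 nm; tests interference with the coupling assay, not aldolase inhibition.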
Numbers stand for hits; . = inactive; ? = inconclusive; / = not tested or not shown; ! = not confirmed by another sample; [ ] = remark or other dose. This is a sample that favours compounds with a hit; in the whole collection about 8% have one here. Unless noted, the call rests on the fitted dose curve; in most records, active means well fitted curve in the direction sought with a large enough effect; inconclusive means small, poorly fitted or top-dose-only effect, or another doubt; inactive means no such curve, though single readings can be large; an effect the other way counts as inactive or inconclusive.

SMILES | VP16 counter | ELG1 repair inh | TSHR antagonist | RORgamma inh | Coupling enz
O=C(C[n+]1cc(-c2ccc(Cl)cc2)n2c1CCCCC2)c1ccccc1 | . | . | . | . | .
Cc1[nH]c2ccccc2c(=O)c1C(=O)/C=C/c1ccccc1 | 5.6µM | 8.2µM | . | 5.6µM | .
Cc1ccc(SCC(=O)N/N=C/c2ccco2)cc1 | . | . | . | . | .
CCNc1ncc2nc(CCc3ccccc3)c(=O)n(C3CC3)c2n1 | . | / | / | . | .
Brc1ccc(-c2cn3ccccc3n2)cc1 | . | ? | . | . | .
O=C(OCC(=O)N1CCN(C(=O)c2ccco2)CC1)c1cc(-c2ccccc2)nc2ccccc12 | . | 14.6µM | . | . | .
CC(OC(=O)Cc1ccccc1[N+](=O)[O-])C(=O)NC(=O)NC1CCCCC1 (stereo unspecified) | / | . | . | / | /
CCCn1c(N)c(C(=O)CSc2nnc(Cc3cccs3)n2C2CC2)c(=O)n(C)c1=O | / | 11.2µM | . | / | /
COC(=O)CCCC1=CC2=C(c3ccccc3)C(=O)C(C)(OC(=O)C3CCCC3)C(=O)C2=CO1 (stereo unspecified) | . | / | / | . | .
COc1cc(NC(=S)N2CCN(c3ccccn3)CC2)cc(OC)c1 | ? | . | . | 11µM | .
CN(C)c1ccc(C(C(=O)NCC2CCCO2)N(C(=O)c2snc(C(N)=O)c2N)c2ccccc2)cc1 (stereo unspecified) | . | ? | . | . | .
Cc1nn(-c2ccccc2)c(C)c1Cc1ccc(O)cc1 | . | ? | . | . | .
CCOC(=O)C1CCN(Cc2ccccc2C(F)(F)F)CC1 | . | . | . | . | .
O=C(CSc1n[nH]c(-c2cccs2)n1)NCc1ccc2c(c1)OCO2 | . | . | . | . | .
COc1ccc(-n2cc(-c3ccc(OC(F)F)cc3)[n+]3c2CCCCC3)cc1 | . | 5.17µM | . | . | .
O=[N+]([O-])c1cccnc1S(=O)(=O)c1ccccc1 | 7.1µM | . | . | 8.9µM | .
CC(=O)C1C(=O)C=C(c2cccs2)CC1c1ccccc1 (stereo unspecified) | . | . | . | 12.6µM | .
COc1ccc(OC)c(-c2csc(CCn3nc(C)cc3C)n2)c1 | . | . | . | 14µM | .
Cc1ccc(OCC(=O)Nc2ccncc2)cc1 | ? | . | . | ? | .
O=C(N/N=C/c1ccco1)c1cc(-c2ccccc2)nc2ccccc12 | 10µM | ? | . | 7.08µM | /
Cc1cc(/C=N/n2cnnc2)c(C)n1-c1ccc(OCc2ccccc2F)cc1 | ? | . | . | . | .
C=CCn1c(SCC(=O)NCc2ccc3c(c2)OCO3)nc2scc(-c3ccc(F)cc3)c2c1=O | . | 15µM | . | . | .
Cc1ccc2cccc(OCc3ccc(F)cc3)c2n1 | ? | . | . | ? | .
Cc1cccc(NC(=S)NC(C)CCc2ccccc2)c1 (stereo unspecified) | 3.2µM | . | . | 7.1µM | .
COc1cc(/C=N/NC(=S)NC(C)C)ccc1OCC(=O)Nc1c(C)cc(C)cc1C | 0.5µM | ? | . | 0.71µM | .
SMILES | VP16 counter | ELG1 repair inh | TSHR antagonist | RORgamma inh | Coupling enz
Cc1ccsc1C(=O)OCc1nc2ccccc2c(=O)[nH]1 | ? | ? | . | ? | -35
CCc1nc2c(cnn2-c2ccc(F)cc2)c(=O)n1-c1ccc(N2CCC(C)CC2)cc1 | ? | 16.4µM | . | . | .
NC[C@@H]1O[C@H](OC2[C@@H](CO)O[C@@H](OC3[C@H](O)[C@H](N)C[C@H](N)[C@H]3OC3O[C@H](CO)[C@@H](O)[C@H](O)[C@@H]3N)[C@H]2O)C(N)[C@H](O)[C@@H]1O (stereo partly specified) | . | / | / | .[10 µM] | /
O=[N+]([O-])c1cccc(-c2nc3ccc([N+](=O)[O-])cc3[nH]2)c1 | . | . | . | ? | .
COC(=O)NNC(=O)c1ccc(C(C)(C)C)cc1 | . | ? | . | . | .
C/C(=N\Nc1nccnc1Cl)c1c(F)c(F)c(F)c(F)c1F | ? | . | . | 8.9µM | .
Cc1ccc(S(=O)(=O)N2CCOCC2)cc1C(=O)Nc1nc(-c2cccnc2)cs1 | . | 11.6µM | . | . | .
O=C(Nc1sc2c(c1C(=O)O)CCCC2)c1ccc(Cl)cc1 | . | ? | . | ? | -36
C=CCn1c(SC(C)C(=O)NCc2ccc3c(c2)OCO3)nc2scc(-c3ccccc3)c2c1=O (stereo unspecified) | . | ? | . | . | .
O=c1[nH]c2cc3c(cc2cc1CN(Cc1nnnn1CC1CCCO1)C1CCCC1)OCO3 (stereo unspecified) | . | 15µM | . | . | .
CCN1C(=O)[C@@H]2[C@@H](c3ccc(-c4ccc(C(C)=O)cc4)cc3)N3CCCC[C@@]3(C(=O)OC)[C@@H]2C1=O | / | ? | . | / | /
CC(=O)N(c1ccccc1C)S(=O)(=O)c1ccc(Cl)cc1 | . | . | . | . | .
Cc1ccnc(N2CCC(C(=O)Nc3cccc(C(F)(F)F)c3)CC2)n1 | . | 16µM | . | . | .
Brc1ccc2[nH]c3c(N4CCc5ccccc5C4)ncnc3c2c1 | . | ? | -77 | . | .
Cc1ccccc1OCCCCc1c(C)n[nH]c1C | 12.6µM | . | . | ? | .
CCNC(=S)N/N=C/c1ccc(OCC(=O)Nc2ccc(OC)cc2)c(OC)c1 | ? | ? | . | 4.5µM | .
O=C(CCCN1C(=O)/C(=C\c2ccccc2)SC1=S)Nc1ccc(O)cc1C(=O)O | ? | ? | . | ? | /
CC1(OC(=O)C2CCCC2)C(=O)C=C2C=C(c3ccsc3)N(C3CC3)C=C2C1=O (stereo unspecified) | . | . | . | . | -30.2!
Cc1cc(-c2ccccc2)n2ncc(-c3ccccc3)c2n1 | 10µM | ? | . | ? | .
Cc1cccc(NC(=S)NCc2ccc3c(c2)OCO3)c1 | 16µM | . | . | 11µM | .
Cn1c(CNc2nc3ccccc3n2CCN2CCCCC2)nc2ccccc21 | . | . | . | 16µM | .
CCn1c(=N)n(CC(=O)C23CC4CC(CC(C4)C2)C3)c2ccccc21 | 8.9µM | . | . | 4µM | .
CCOCCCNC(=O)C1(O)c2ccccc2NC(=O)N1c1ccc(Cl)cc1 (stereo unspecified) | ? | . | . | . | .
CC1(C)Cc2nc(Cl)c(C(N)=O)cc2CO1 | . | . | . | . | .
Cc1cccc(CNc2nc(-c3ccccc3CN(C)C)nc3ccccc23)c1 | ? | / | / | 22.4µM | .
CC(C)c1ccc(S(=O)(=O)/N=C2/C=C(Sc3ncn[nH]3)C(=O)c3ccccc32)cc1 | . | 6.51µM | . | ? | -91.8
Cc1ccc(S(=O)(=O)N2CCN(C(=O)C3CCN(C(=O)c4ccc(F)cc4)CC3)CC2)c(C)c1 | / | ? | . | / | /
